Bioassay records from PubChem.
Rows were chosen to be rich in hits. Some 3.1% of all compounds tested hit in one or more screens of this group.
p53null 32C tox: p53 null cell cytotoxicity, permissive temperature. Potency, µM (doses to about 46.1 µM), usual class: cytotoxic. 55,000 compounds, 0.62% hits. H1299-neo p53 null cells, ATP luminescence, 24 h, 32C. AID 903; also: nearly all actives have a fitted effect of over 55% in size
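H1299-neo, 600 cells/well; overnight 37C; cpd up to 46 uM, 24 h at 32C; ATPlite luminescence after 20 min RT; normalized to DMSO (0%) and tamoxifen 100 uM (100% kill); Hill-fit AC50.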
S16 viability: S16 Schwann cell cytotoxicity | S16 Pmp22-F2sN Schwann cells viability, CellTiter-Glo, 24 h | Potency, µM (series often up to 57.5 µM), most hits filed as cytotoxic | 43,000 compounds, 0.48% hits | AID 1508642; also: nearly all actives have a fitted effect of over 65% in size
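Rat S16 Schwann reporter line, 24 h treatment with library compounds delivered at 23 nL per well. Cell viability by CellTiter-Glo luminescence.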
OvCa metastasis: ovarian cancer metastasis inhibition, 3D TME model; AID 1963576; Potency, µM (titrated, usually from 45.8 µM), most hits filed as inhibitors; SKOV3ip1-GFP adhesion/invasion on 3D omental model, fluorescence; 46,000 compounds, 0.1% hits; also: nearly all actives have a fitted effect of over 65% in size
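Primary human omental fibroblast/mesothelial 3D culture pre-formed 48 h. SKOV3ip1-GFP cells added with compounds (0.36-46 umol/L), incubated 2 h RT/16 h 37 C, fixed; GFP cells quantified at 488/509 nm.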
p53null 39C tox: selectivity test: cytotoxicity in p53 null cells, nonpermissive temperature | 55,000 compounds, 0.97% hits | H1299 p53-null (neo) cells, 39C, ATPlite viability, 24 h | Potency, µM (highest dose often 46.1 µM), actives largely listed as cytotoxic; also: nearly all actives have a fitted effect of over 50% in size
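ATP-luminescence viability readout (ATPlite, 20 min RT) after 24 hr compound treatment at 39C of H1299-neo or H1299-p53A138V cells; titration up to 46 uM; normalized to DMSO and 100 uM tamoxifen; Hill-fit AC50.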
PMP22 txn prim: modulators of PMP22 gene transcription in S16 Schwann cells; Potency, µM (series often up to 57.5 µM), actives largely listed as inhibitors; S16 Pmp22-F2sN Schwann cells (luciferase reporters placed in the Pmp22 gene), FLuc/NLuc coincidence luminescence, 24 h; AID 1508649; 43,000 compounds, 2% hits; active = clear falling dose curves in both reporters; inconclusive = both reporters move, but less clearly or upward; inactive = either reporter flat; the % is the NLuc reporter signal
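S16(c9) Schwann cells with FLuc/NLuc coincidence reporter in the Pmp22 3' UTR; compounds pin-transferred, 24 h at 37C. Dual-luciferase read: FLuc first, then NLuc after Stop&Glo, each 10 min at room temperature.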
mTORC1 inh: mTORC1 pathway inhibition measured by phospho-rpS6; 44,000 compounds, 0.78% hits; Potency, µM (titrated, usually from 38.3 µM), usual class: inhibitors; Tsc2-/- p53-/- MEF, phospho-rpS6 immunofluorescence/PI, 24 h; AID 493208; also: nearly all actives have a fitted effect of over 50% in size
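Immunofluorescence of rpS6 phosphorylation in Tsc2-/-, p53-/- MEFs after 24 h compound exposure, normalized to propidium iodide signal. Activity is expressed as % positive cells, thresholded with 7.5 nM rapamycin.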
NLuc sat counter: inhibits NanoLuc at saturating substrate, PMP22 counter-screen; shares compounds with PMP22 txn prim; Secreted NLuc enzyme (filtered S16 cell medium), Nano-Glo luminescence; Potency, µM (doses to about 57.5 µM), most hits filed as inhibitors; 690 compounds, 4% hits
NLuc Km ctr: inhibits NanoLuc under Km conditions, PMP22 counter-screen; secreted NLuc enzyme, coelenterazine luminescence, Km conditions; Potency, µM (highest dose often 57.5 µM), actives largely listed as inhibitors; AID 1508639; 690 compounds, 5% hits; shares compounds with PMP22 txn prim
FLuc counter: inhibits firefly luciferase, PMP22 counter-screen. shares compounds with PMP22 txn prim. Potency, µM (doses to about 57.5 µM), hits mostly inhibitors. purified P. pyralis FLuc, luminescence, 10 min. 690 tested, under 10 active
Target sequence (P08659 whole entry, looked up): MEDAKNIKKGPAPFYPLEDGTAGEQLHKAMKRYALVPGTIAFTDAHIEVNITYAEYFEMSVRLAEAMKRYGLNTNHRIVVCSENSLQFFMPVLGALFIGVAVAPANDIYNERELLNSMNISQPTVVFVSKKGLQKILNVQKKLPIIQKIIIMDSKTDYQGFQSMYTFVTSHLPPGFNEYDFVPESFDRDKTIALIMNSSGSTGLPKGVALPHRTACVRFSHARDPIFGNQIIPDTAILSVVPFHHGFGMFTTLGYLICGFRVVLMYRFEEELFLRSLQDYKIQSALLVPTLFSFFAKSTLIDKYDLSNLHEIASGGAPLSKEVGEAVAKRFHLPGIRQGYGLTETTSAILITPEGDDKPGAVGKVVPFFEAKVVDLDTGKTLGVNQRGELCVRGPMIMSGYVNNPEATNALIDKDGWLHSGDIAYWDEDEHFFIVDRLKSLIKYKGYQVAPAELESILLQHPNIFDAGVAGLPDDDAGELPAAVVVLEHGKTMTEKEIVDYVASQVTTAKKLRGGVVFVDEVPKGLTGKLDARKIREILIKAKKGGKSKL
S16 F2sN tox cnf: S16 Schwann cell cytotoxicity, confirmatory; AID 1508641; shares compounds with PMP22 txn prim; 690 compounds, 7% hits; Potency, µM (highest dose often 57.5 µM), most hits filed as cytotoxic; S16 Schwann cells viability, CellTiter-Glo ATP luminescence, 24 h
PMP22 txn cnf: confirmation of modulators of PMP22 gene transcription in S16 cells; 690 compounds, 22% hits; S16 Schwann cells Pmp22-F2sN, dual luciferase, 24 h; shares compounds with PMP22 txn prim; AID 1508646; Potency, µM (titrated, usually from 57.5 µM), actives largely listed as inhibitors; active = clear falling dose curves in both reporters; inconclusive = both reporters move, but less clearly or upward; inactive = either reporter flat; the % is the FLuc reporter signal
Numbers stand for hits; n = inactive; u = inconclusive; x = no result shown; [ ] = dose if it differs, or a comment. Unless noted, calls follow the shape of the dose curve; as a rule, active = well fitted curve in the direction sought with a large enough effect; inconclusive = small, poorly fitted or top-dose-only effect, or another doubt; inactive = no such curve, though single readings can be large; an effect the other way counts as inactive or inconclusive.

SMILES | p53null 32C tox | S16 viability | OvCa metastasis | p53null 39C tox | PMP22 txn prim | mTORC1 inh | NLuc sat counter | NLuc Km ctr | FLuc counter | S16 F2sN tox cnf | PMP22 txn cnf
Cc1c(C(=O)NCc2ccccc2)sc2nc[nH]c(=O)c12 | n | n | n | n | n | n | x | x | x | x | x
O=C(Cn1cc(C(=O)C2CCCCC2)c2ccccc21)Nc1ccccc1Cl | n | n | n | n | 9.5µM | n | n | n | n | n | u
Cc1cccc(N2CCN(C(=O)c3cccc(-n4c(C)nc5cccnc54)c3)CC2)c1C | n | n | n | n | 13µM | n | u | u | n | n | n
COc1ccc(-n2c(SCC(=O)NCc3ccc(Cl)cc3)nc3ccsc3c2=O)cc1 | n | n | n | n | 16µM | n | n | n | n | n | n
COc1ccc(-c2noc(-c3ccc(NCc4cccnc4)c([N+](=O)[O-])c3)n2)cc1OC | n | n | n | n | n | n | x | x | x | x | x
CCOC(=O)[C@H]1O[C@H]1C(=O)N[C@@H](CC(C)C)C(=O)NCCC(C)C | x | x | n | x | x | x | x | x | x | x | x
Cc1c(Cl)cccc1N1C(N)=C(C#N)C(c2cc(CN3CCOCC3)cs2)C2=C1CCCC2=O (stereo not given) | n[9.22 µM] | n | n | n | 7.2µM | n | u | u | n | n | n
CN(C)CCOc1cc(-c2cn[nH]c2)ccc1NC(=O)C1COc2ccccc2O1 (stereo not given) | x | x | n | x | x | x | x | x | x | x | x
N#CC1=C2SCN(C3CCCCC3)CN2C(=O)CC1c1c(F)cccc1Cl (stereo not given) | n | n | n | n | 9.5µM | n | 11µM | 7.7µM | n | n | n
CN(C)CC=CC(=O)Nc1cc2c(Nc3ccc(F)c(Cl)c3)ncnc2cc1O[C@H]1CCOC1 | x | x | n | x | x | x | x | x | x | x | x
COc1ccc(NC(=O)c2cnn(-c3ccc(C)cc3)c2-n2cccc2)cc1Cl | n | x | n | n | x | n | x | x | x | x | x
CNC1CCC(N(Cc2cccc(-c3ccncc3)c2)C(=O)c2sc3ccccc3c2Cl)CC1 (stereo not given) | x | x | n | x | x | x | x | x | x | x | x
CC[C@H](C)n1cc(C)c2c(C(=O)NCc3c(C)cc(C)[nH]c3=O)cc(-c3ccc(N4CCNCC4)nc3)cc21 | x | x | n | x | x | x | x | x | x | x | x
CCCCc1ccc(NS(=O)(=O)c2ccc(C)c(C(=O)N3CCN(c4cccc(C)c4C)CC3)c2)cc1 | x | x | n | x | x | x | x | x | x | x | x
COc1ccc(-c2noc(CSc3nnc(-c4ccncc4)n3-c3cccc(C)c3)n2)cc1OC | n | n | n | u | 10µM | n | u | u | n | n | n
COc1ccc(-c2noc(CSc3nnc(-c4ccncc4)n3-c3ccc(C)c(C)c3)n2)cc1 | n | n | n | u | 13µM | n | u | u | n | u | u
CCOC(=O)c1c(S(=O)(=O)N2CCCC(C(=O)N3CCN(c4cccc(C)c4C)CC3)C2)c(C)n(C)c1C (stereo not given) | n | n | n | n | 17µM | n | u | u | n | n | n
Cc1c(C(=O)NCc2cccc(Cl)c2)sc2nc[nH]c(=O)c12 | n | n | n | n | u | n | u | n | n | u | n
